“And” between values parts separate entries of the source, which are not always exact repeats. Equal values may be shown once. Values without a mark were called inactive. Inconclusive results are not listed. The source made the active and inactive calls. Calls follow the shape of the dose curve; as a rule, active = well fitted curve in the direction sought with a large enough effect; inconclusive = small, poorly fitted or top-dose-only effect, or another doubt; inactive = no such curve, though single readings can be large; an effect the other way counts as inactive or inconclusive.

Experiment [1] in a line: Primary qHTS for inhibitors of nuclear receptor binding SET domain protein 2 (NSD2) in an RCH-ACV wild type WT cells (2C) (AID 1645877; also: nearly all actives have a fitted effect of over 70% in size; also: potency is read from the fitted curve at half-maximal effect; as to activity change, negative = cell killing: % is scaled to controls: 0 for no effect and ±100 for the full control effect). (Quantitative high-throughput screening tests each substance at several concentrations.)
The target in experiment [2] is Glutathione peroxidase 1 (Homo sapiens) (UniProt P07203). The experiment in a line: Primary qHTS Assay for Inhibitors of Recombinant Selenoprotein Glutathione Peroxidase 1 (GPX1) (AID 1845191). Also: nearly all actives have a fitted effect of over 65% in size. Also: potency is read from the fitted curve at half-maximal effect. As to activity, negative = inhibition: % is scaled to controls: 0 for no effect and ±100 for the full control effect. The method in brief:
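Recombinant GPX1 (10 nM final) was preincubated with compound for 30 min at room temperature, then reacted with 1 mM GSH, 0.5 mM CHP, 0.5 mM NADPH and 100 nM glutathione reductase; NADPH fluorescence (340/450 nm) was read at 0 and 15 min.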

Experiment [3] concerns the target Luciferin 4-monooxygenase (Photinus pyralis) (UniProt P08659). The experiment can be described thus: Primary firefly luciferase (FLuc) qHTS assay for identification of artifact compounds. (AID 1845220). Also: nearly all actives have a fitted effect of over 60% in size. Also: potency is read from the fitted curve at half-maximal effect.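 As to activity change, negative = inhibition: series mostly up to about 54 µM; plate controls were DMSO vehicle for no effect and no enzyme for full effect.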 The essentials:
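qHTS, 15 min compound preincubation with substrate (10 uM luciferin, 10 uM ATP) at RT, then 10 nM FLuc; 5 min; luminescence; % inhibition vs no-enzyme/DMSO controls, 4-parameter Hill fit.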

Experiment [4] in a line: Primary fluorescence-based thiol-reactive (MSTI) qHTS assay for identification of artifact compounds. (AID 1845221). Also: nearly all actives have a fitted effect of over 65% in size. Also: potency is read from the fitted curve at half-maximal effect.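 As to activity change, negative = thiol reactive: series mostly up to about 54 µM; thiol-reactive compounds lower the probe fluorescence signal.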 The essentials:
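First, 4 uM MSTI in 2% DMSO/PBS pH 7.4 was dispensed; next, compounds were added; then plates sat 1 h at room temperature without light. Finally, emission at 598 nm was recorded.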

The subject of experiment [5] is Nanoluciferase (engineered Oplophorus gracilirostris luciferase). The experiment can be described thus: Primary Nanoluciferase (NLuc) qHTS assay for identification of artifact compounds. (AID 1845222). Also: potency is read from the fitted curve at half-maximal effect.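 As to activity, negative = inhibition: series mostly up to about 54 µM; 0% = DMSO and -100% = no enzyme.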 The essentials: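 Luminescence read-out of secreted NLuc in S16 cell conditioned medium (1:55); compounds tested with 15 min RT preincubation, then Nano-Glo substrate 1:100, 5 min. % inhibition vs no-enzyme and DMSO controls, 4-parameter Hill fit.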

Experiment [6] is described as follows: Primary redox qHTS assay for identification of artifact compounds. (AID 1845223).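 Also: 0% = DMSO and 100% = reference compound.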 The method in brief:
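Amplex Red (25 uM) and HRP (250 mU/mL) in HBSS, with compounds for 15 min, then 250 uM DTT for 30 min, room temperature, dark. Fluorescence 525/598 nm read; normalized to DMSO and 10 uM DA3003; Hill fit.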

Experiment [7] addresses Phospholipid hydroperoxide glutathione peroxidase GPX4 (Homo sapiens) (UniProt P36969). The experiment in a line: Primary qHTS Assay for Inhibitors of Recombinant Selenoprotein Glutathione Peroxidase 4 (GPX4) (AID 1845192). Also: nearly all actives have a fitted effect of over 65% in size. Also: potency is read from the fitted curve at half-maximal effect. As to activity change, negative = inhibition: series mostly up to about 50 µM; % is scaled to controls: 0 for no effect and ±100 for the full control effect. The method in brief: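 GR-coupled readout: 100 nM GR, 1 mM GSH, 0.5 mM NADPH; NADPH fluorescence (ex 340/em 450 nm) read at t=0 and after 15 min RT. GPX4 200 nM, preincubated 30 min with compound; substrate 0.5 mM CHP.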

Chain of Glutathione peroxidase 1 (Homo sapiens) (P07203 whole entry, looked up): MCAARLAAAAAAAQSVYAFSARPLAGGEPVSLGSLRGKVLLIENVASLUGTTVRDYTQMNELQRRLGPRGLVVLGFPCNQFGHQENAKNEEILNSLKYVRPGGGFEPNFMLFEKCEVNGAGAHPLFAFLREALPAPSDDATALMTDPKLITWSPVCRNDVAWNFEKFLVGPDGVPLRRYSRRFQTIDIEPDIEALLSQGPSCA
Chain of Phospholipid hydroperoxide glutathione peroxidase GPX4 (Homo sapiens) (P36969 whole entry, looked up): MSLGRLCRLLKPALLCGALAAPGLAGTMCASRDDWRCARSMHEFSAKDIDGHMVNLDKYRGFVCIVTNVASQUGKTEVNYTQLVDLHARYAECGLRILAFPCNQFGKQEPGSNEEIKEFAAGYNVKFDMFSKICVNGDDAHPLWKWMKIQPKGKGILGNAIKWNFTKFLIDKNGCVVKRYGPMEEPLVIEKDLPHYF

Turning to `C=CC(C)(C)C12C=C(OC)C(=O)N3C(C(C)C)C(=O)NC31N(OC)c1ccccc12` (stereo not given), the Potency entry in experiment [1], in experiment [2], in experiment [3], in experiment [4], in experiment [5] and in experiment [6] was “inactive” throughout.
In the case of `C[C@H]1CC[C@@]2(OC1)O[C@H]1CC3C4CC[C@H]5C[C@@H](O)[C@H](O)C[C@]5(C)C4=CC(=O)[C@]3(C)[C@H]1[C@@H]2C` (stereo not given in full), the Potency result in experiment [1], in experiment [2], in experiment [3], in experiment [4], in experiment [5] and in experiment [6] was “inactive” each time.
Turning to `Nc1ccc(-c2cccc3c(=O)cc(N4CCOCC4)oc23)cc1`, the Potency in experiment [1] was 1.83 µM (active). For the same compound, the Potency result in experiment [2], in experiment [7], in experiment [5] and in experiment [6] was “inactive” each time.
With `O=C1NC(Cc2ccccc2)C(=O)N2CCCC12` (stereo not given), the Potency result in experiment [1], in experiment [2], in experiment [7], in experiment [5] and in experiment [6] was “inactive” in each case.
Take `OC[C@H]1O[C@@H](OCCc2ccc(O)cc2)[C@H](O[C@@H]2OC[C@](O)(CO)[C@H]2O)[C@@H](O)[C@@H]1O`: the Potency result in experiment [1], in experiment [2], in experiment [3], in experiment [5] and in experiment [6] was “inactive” each time.
With `COc1ccc(C(=O)n2c(C)c(Cc3cccc(O[C@@H](C)C(=O)O)c3)c3cc(OC(F)(F)F)ccc32)cc1`, the Potency entry in experiment [1], in experiment [2], in experiment [3], in experiment [4], in experiment [5] and in experiment [6] was “inactive” each time.
With `COC(=O)c1cc(OC)c(O[C@@H]2O[C@@H](C)[C@H](O)[C@@H](O)[C@H]2O)c(OC)c1`, the Potency result in experiment [1], in experiment [2], in experiment [3], in experiment [4], in experiment [5] and in experiment [6] was “inactive” each time.
With `Cn1c2ccc(F)cc2c2c(C(=O)N3CCCC3)cn(-c3ccccc3)c(=O)c21`, the Potency result in experiment [1], in experiment [3], in experiment [4], in experiment [5] and in experiment [6] was “inactive” each time. Moreover, in experiment [2], the Potency was 18 µM (active).
`CN[C@@H]1[C@H](O[C@H]2[C@H](O[C@@H]3[C@@H](O)[C@H](O)[C@@H](N=C(N)N)[C@H](O)[C@H]3N=C(N)N)O[C@@H](C)[C@]2(O)C=O)O[C@@H](CO)[C@H](O)[C@H]1O`: the Potency entry in experiment [1], in experiment [2], in experiment [3], in experiment [4], in experiment [5] and in experiment [6] was “inactive” in each case.
With `CC1(C)CC2=C3C=CC4C5(C)CCC(O)C(C)(C)C5CCC4(C)C3(C)CCC2(C)C(O)C1` (stereo not given), the Potency entry in experiment [1], in experiment [2], in experiment [3], in experiment [5] and in experiment [6] was “inactive” each time. For the same compound, in experiment [4], the Potency is 11.6 µM (active).
Regarding `COc1c/c(=C2\C=c3ccccc3=N2)[nH]/c1=C\c1[nH]c(C)cc1C`, the Potency in experiment [1] was 4.59 µM (active); in experiment [3], 3.38 µM (active); in experiment [4], 1.19 µM (active); in experiment [5], 10.7 µM (active). In addition, the Potency entry in experiment [7] is “inactive”.
In the case of `Nc1nccn2c(C3CCC(C(=O)O)CC3)nc(-c3cc4cccc(Cl)c4[nH]3)c12` (stereo not given), the Potency in experiment [1] is 1.15 µM (active) and 4.17 µM (active); in experiment [4], 6.7 µM (active). For the same compound, in experiment [2], the Potency entry was “inactive”.
In the case of `CCNC(=O)Nc1ccc(-c2nc3c(c(N4CCOC[C@@H]4C)n2)CCN(c2ncccn2)C3)cc1`, in experiment [1], the Potency is 0.103 µM (active). Further, the Potency entry in experiment [7], in experiment [3], in experiment [4] and in experiment [5] was “inactive” throughout.
With `Cc1cc2c(F)c(Oc3ncnn4cc(OCC(C)O)c(C)c34)ccc2[nH]1` (stereo not given), the Potency in experiment [1] is 7.28 µM (active). The Potency result in experiment [7], in experiment [3], in experiment [4] and in experiment [5] was “inactive” throughout.
Take `C1CCC[C@H]2CCCN3CC[C@@H](CCCCCC[C@@H]4CCCN5CC[C@@H](CC1)O[C@@H]45)O[C@@H]23`: in experiment [1], the activity change, negative = cell killing is -1.13% [at 0.177 µM]. Besides, in experiment [7], the activity change, negative = inhibition was -4.98% [at 0.121 µM]. Besides, the outcome in experiment [3] is “inactive [at 0.0969 µM]”. In addition, the activity change, negative = thiol reactive in experiment [4] was 0.0753% [at 0.0963 µM]. In addition, in experiment [5], the activity, negative = inhibition was 2.4% [at 0.0969 µM]. Further, the redox activity (% of DA3003) in experiment [6] was -1.13% [at 0.0963 µM].
Take `CC1C(=O)CC2C3CCC(C(=O)O)C12CC3(C)CO` (stereo not given): the Potency result in experiment [1], in experiment [2], in experiment [3], in experiment [5] and in experiment [6] was “inactive” throughout.
In the case of `COc1cc(C2c3cc4c(c(O)c3CC(CO)C2C(=O)O)OCO4)cc(OC)c1O` (stereo not given), the Potency is 2 µM (active) in experiment [1] and 10.3 µM (active) in experiment [4]. Moreover, the Potency entry in experiment [7], in experiment [3], in experiment [5] and in experiment [6] was “inactive” each time.
Consider `CC1C=CC2CCCCC2C1CCC1CC(O)CC(=O)O1` (stereo not given), for which the Potency result in experiment [1], in experiment [2], in experiment [3], in experiment [5] and in experiment [6] was “inactive” in each case.
Consider `C[C@@H]1COCCN1c1cc(C2(S(C)(=O)=O)CC2)nc(-c2cccc3[nH]ccc23)n1`, for which the Potency in experiment [1] is 0.459 µM (active); in experiment [7] it was 18 µM (active). In addition, the Potency result in experiment [3], in experiment [4] and in experiment [5] was “inactive” throughout.
In the case of `COC(=O)C[C@H]1[C@]2(C)C3=C(C)[C@H](c4ccoc4)C[C@H]3O[C@@H]2[C@H](OC(C)=O)C2[C@](C)(C(=O)OC)C=CC(=O)[C@@]21C` (stereo not given in full), the Potency entry in experiment [1], in experiment [7], in experiment [3] and in experiment [5] was “inactive” in each case. The Potency in experiment [4] is 13 µM (active).
For `CC[C@]1(O)CC2CN(CCc3c([nH]c4ccccc34)[C@@](C(=O)OC)(c3cc4c(cc3OC)N(C=O)[C@H]3[C@@](O)(C(=O)OC)[C@H](OC(C)=O)[C@]5(CC)C=CCN6CC[C@]43[C@@H]65)C2)C1` (stereo not given in full), the Potency in experiment [1] was 0.0064 µM (active). Also, the Potency entry in experiment [7], in experiment [3], in experiment [4] and in experiment [5] was “inactive” each time.
On to `CC(C)C(CO)Nc1nc(Nc2ccc(C(=O)O)c(Cl)c2)c2ncn(C(C)C)c2n1` (stereo not given), for which the Potency result in experiment [1], in experiment [7], in experiment [3] and in experiment [4] was “inactive” throughout.
`COc1c(Nc2ncc(Cl)c(N[C@H]3[C@@H](C(N)=O)[C@@H]4C=C[C@H]3C4)n2)ccc2c1CC[C@@H](N1CCOCC1)CC2`: the Potency in experiment [1] is 3.25 µM (active). Moreover, the Potency result in experiment [7], in experiment [3], in experiment [4], in experiment [5] and in experiment [6] was “inactive” in each case.
`Cc1c(CN2CCN(C(=O)C(C)O)CC2)sc2c(N3CCOCC3)nc(-c3cnc(N)nc3)nc12` (stereo not given): the Potency in experiment [1] is 0.0459 µM (active). Besides, the Potency result in experiment [7], in experiment [3], in experiment [4], in experiment [5] and in experiment [6] was “inactive” throughout.
For the compound `CC(C)(C(=O)NCC(F)(F)C(F)(F)F)C(=O)NC1C(=O)Nc2ccccc2-c2ccccc21` (stereo not given), the Potency in experiment [1] was 14.5 µM (active). For the same compound, the Potency result in experiment [7], in experiment [3], in experiment [4], in experiment [5] and in experiment [6] was “inactive” each time.
`COC(C(=O)N1Cc2[nH]nc(NC(=O)c3ccc(N4CCN(C)CC4)cc3)c2C1)c1ccccc1` (stereo not given): in experiment [1], the Potency is 0.0459 µM (active). Also, the Potency entry in experiment [7], in experiment [3], in experiment [4], in experiment [5] and in experiment [6] was “inactive” each time.
For `C#CCN(Cc1cc2c(=O)n(C)c(CN3CCN(C)CC3)nc2cc1Cl)c1ccc(C(=O)NCc2cccnc2)cc1`, the Potency result in experiment [1], in experiment [7], in experiment [3], in experiment [4] and in experiment [5] was “inactive” in each case.

(Values after PubChem BioAssay (NCATS).)
